# Measured values: PubChem BioAssay AID2796 (The Scripps Research Institute Molecular Screening Center, 2010)
# The whole screen tested about 320,000 compounds, of which about 8,000 (2.5%) were called active. Many of the other results were omitted from the sample, so actives are more common in it than they were. A number with no mark means an inactive call. Rule as the data show it: active = activation above about 47%; inactive = the rest.
# Molecular target: Aryl hydrocarbon receptor (Homo sapiens) (UniProt P35869)
# Sequence (P35869 whole entry, looked up): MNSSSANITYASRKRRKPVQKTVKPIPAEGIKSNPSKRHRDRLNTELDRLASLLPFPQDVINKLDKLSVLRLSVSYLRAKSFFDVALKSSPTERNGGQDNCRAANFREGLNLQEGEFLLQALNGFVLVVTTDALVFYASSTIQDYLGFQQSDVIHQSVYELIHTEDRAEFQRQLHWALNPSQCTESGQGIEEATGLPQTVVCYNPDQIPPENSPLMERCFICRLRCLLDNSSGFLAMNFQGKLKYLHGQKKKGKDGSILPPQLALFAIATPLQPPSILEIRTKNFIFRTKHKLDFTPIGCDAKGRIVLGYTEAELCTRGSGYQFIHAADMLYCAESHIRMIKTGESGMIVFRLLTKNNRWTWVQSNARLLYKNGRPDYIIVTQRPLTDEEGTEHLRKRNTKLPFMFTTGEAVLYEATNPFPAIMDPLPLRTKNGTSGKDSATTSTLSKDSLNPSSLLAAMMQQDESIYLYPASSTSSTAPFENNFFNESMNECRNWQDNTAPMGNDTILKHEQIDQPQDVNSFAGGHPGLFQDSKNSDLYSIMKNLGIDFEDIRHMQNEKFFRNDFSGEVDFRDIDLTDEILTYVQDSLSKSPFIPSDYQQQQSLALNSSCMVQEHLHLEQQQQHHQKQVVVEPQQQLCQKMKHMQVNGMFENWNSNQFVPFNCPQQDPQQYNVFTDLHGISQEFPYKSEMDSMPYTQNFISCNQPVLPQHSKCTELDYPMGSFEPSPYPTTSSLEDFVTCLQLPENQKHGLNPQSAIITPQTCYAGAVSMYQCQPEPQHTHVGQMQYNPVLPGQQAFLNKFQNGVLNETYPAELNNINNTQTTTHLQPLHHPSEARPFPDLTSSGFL
# Experiment: AHR activators, primary screen, cell-based, luminescence, luciferase reporter, human (AID 2796);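 also: 0% = vehicle wells and 100% = reference agonist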
# Details: AHR-responsive luciferase reporter cells, at 5 µM, hits give high values
row,Structure (SMILES),activation
1,CC(c1ccco1)N(C(=O)COc1ccccc1[N+](=O)[O-])c1ccccn1 (stereo unspecified),1.97%
2,Cc1nc2ccccc2nc(=O)c1NNc1ccc([N+](=O)[O-])cc1,47.2% (active)
3,CCOc1ccc(N(CC)S(=O)(=O)c2cccc3nsnc23)cc1,5.33%
4,COc1ccc(CCNC(=O)c2ccccc2OCc2ccccc2)cc1,-0.83%
5,O=C(NC(=S)Nc1ccc(Br)cc1F)C1CCCCC1,-1.21%
6,C=CCNc1nc(C)nc(OC)n1,-0.26%
7,O=C(Nc1cccc(S(=O)(=O)NC2=NCCC2)c1)c1ccc(F)cc1F,1.17%
8,Cn1cncc1C#Cc1c(-c2ccsc2)sc2ccccc12,52.7% (active)
9,CC(NC(=O)COC(=O)Cn1cc(C(F)(F)F)ccc1=O)c1ccccc1 (stereo unspecified),-0.22%
10,CC(C)C(=O)Nc1c(O)c2ccccc2[nH]c1=O,-0.12%
11,Cc1nn(-c2ccccc2)nc1C(=O)OCC(=O)N1CCCCC1C (stereo unspecified),4.35%
12,Cc1cccc(C(=O)N2CCN(S(=O)(=O)N3CCCCC3)CC2)c1,0.85%
13,CCOc1ccccc1C1NC(=O)NC(C)=C1C(=O)OCc1ccco1 (stereo unspecified),-1.31%
14,CC1=NN(C(=O)CCc2ccccc2O)C(O)(C(F)(F)F)C1 (stereo unspecified),-1.07%
15,CN(CC(=O)Nc1ccc(F)cc1)CC(=O)N1CCCCC1,3.11%
16,CCC(=O)NC(=S)Nc1ccc(NC(=O)c2ccco2)c(Cl)c1,84.6% (active)
17,CCOc1cccc(C(=O)Nc2cnn(Cc3ccccc3)c2)c1,47.8% (active)
18,Cc1ccc2nc(-c3ccccn3)cc(C(=O)Nc3ccc4c(c3)OCO4)c2c1,47.8% (active)
19,CN(c1ccccc1)c1ccc(/C=c2\s/c(=C(/C#N)C(=O)C(C)(C)C)n(Cc3ccco3)c2=O)cc1,0.79%
20,Cn1nccc1NC(=O)Nc1ccc(OC(F)(F)F)cc1,3.12%
21,O=C(CSc1ccccn1)Nc1nc2c(ccc3ccccc32)s1,96.3% (active)
22,COC(=O)c1sccc1NC(=O)c1ccc(Cl)cc1,37.4%
23,Fc1ccc(NC(=S)N2CCc3[nH]c4ccccc4c3C2)cc1,5.41%
24,COc1ccc2c(c1)CC[C@@H]1[C@@H]2CC[C@]2(C)C(=O)CC[C@@H]12,-1.47%

row,Structure (SMILES),activation
1,O=C(Nc1ccc(N2CCOCC2)nc1)c1c(F)cccc1F,-5.89%
2,O=C(Cn1cncn1)N/N=C/c1c2ccccc2cc2ccccc12,84.8% (active)
3,Cn1ncc2c(N3CCCCC3)nc(NCCCO)nc21,5.05%
4,Cc1ccc(/C=C(\C#N)C(=O)Nc2cccc3ncccc23)o1,7%
5,COCCCNc1nc2c(-c3cccc(C)c3)nnn2c2ccc(Cl)cc12,69.9% (active)
6,CCOC(=O)C1=C(C)N=C2c3ccccc3C(=O)C2C1c1ccc(Br)cc1 (stereo unspecified),3.41%
7,CC1CCCCC12NC(=O)N(CC(=O)N1CCN(c3ccccc3)CC1)C2=O (stereo unspecified),0.1%
8,CC1CCN(C(=S)c2cccc([N+](=O)[O-])c2)CC1,-3.58%
9,COc1ccc(Cl)cc1NC(=O)CN(C)C(=O)c1cc2ccccc2cc1OC,19.4%
10,O=C(O)c1ccccc1-c1ccccc1C(=O)NCCc1ccccc1,-1.22%
11,CC(C)(C)C(=O)NCCCNc1ccc([N+](=O)[O-])cc1,2.34%
12,O=C(c1snnc1-c1ccccc1)N1CCOCC1,2.54%
13,CCn1c(=O)cc(SCC(=O)NCc2ccc3c(c2)OCO3)c2ccccc21,6.43%
14,COc1ccccc1NC(=O)C1=C(C)NC(=O)NC1c1ccc(C)s1 (stereo unspecified),5.73%
15,Clc1cccc(Cl)c1Cn1nnc(-c2cccs2)n1,64.8% (active)
16,CC(C)N1C(=S)SC(C)(C)C1n1oc(=O)n(-c2ccc(Cl)c(Cl)c2)c1=O (stereo unspecified),7.15%
17,COc1ccc(C(=O)NCC2CCCCC2)cc1S(=O)(=O)N1CCCC1,0.47%
18,COc1ccccc1N1CCN(C(=O)c2cc3c(-c4ccc(Cl)cc4)nn(C)c3s2)CC1,121% (active)
19,Cc1cc2c(cc1S(=O)(=O)NCc1ccc(Cl)cc1)OCC(=O)N2,1%
20,Cc1cc(=O)n2[nH]c(-c3cccc(Cl)c3)cc2n1,50.5% (active)
21,CC(=O)Nc1cccc(Nc2nc(-c3cccs3)nc3ccccc23)c1,51.4% (active)
22,O=C(CNC(=O)c1cc(=O)[nH]c2ccccc12)Nc1ccc(F)c(F)c1,70.8% (active)
23,COc1ccc(N(CC(=O)NCc2ccc(F)cc2)C(=O)CCC(=O)Nc2nccs2)cc1,0.66%
24,COC(=O)C1=CO[C@@H](O[C@@H]2O[C@H](CO)[C@@H](O)[C@H](O)[C@H]2O)C2C1C[C@H](O)[C@@H]2C (stereo partly specified),0.44%

row,Structure (SMILES),activation
1,O=C(Nc1ccc(C(=O)O)cc1)/C(=C\c1ccccc1)NC(=O)c1ccc(Br)cc1,-2.04%
2,O=C(NCCCn1ccnc1)Nc1ccc(Cl)cc1Cl,69.2% (active)
3,CCOC(=O)N1CCC(NC(=O)CCc2cn(C)c3ccccc23)CC1,-3.32%
4,CN(C)CCCNC(=S)N1CCC(c2nc3ccccc3[nH]2)CC1,-0.37%
5,CCOC(=O)c1ccc(NC(=O)Cc2cccs2)cc1,0.34%
6,Cc1ccc(N2C(=O)C(NC(=O)c3c(F)cccc3F)(C(F)(F)F)C3=C2CC(C)(C)CC3=O)cc1 (stereo unspecified),2.49%
7,CC(=O)N[C@@H](C)C(=O)N1CCC(n2nccc2NC(=O)CCCc2ccccc2)CC1,1.83%
8,COc1cc(NC(=O)c2cccs2)ccc1NC(=O)c1ccccc1Cl,-11.1%
9,COc1ccc(CCNc2nc(-c3cccc(NC(C)=O)c3)cs2)cc1OC,59% (active)
10,CCOC(=O)c1cccc(NC(=O)c2ccc(F)cc2F)c1,5.88%
11,Nc1nc(O)c(CC(=O)O)s1,1.52%
12,CCOC(=O)N1CCN(C(=O)c2ccccc2SCC(=O)NCC2CCCCC2)CC1,1.83%
13,CC(Sc1nncn1C)C(=O)NCCC1=CCCCC1 (stereo unspecified),-0.01%
14,Cc1ccc(Cl)cc1NC(=O)C1CCCN(c2cnccn2)C1 (stereo unspecified),80% (active)
15,Cc1cc(Br)ccc1NC(=O)c1cnc(N2CCN(c3ccccn3)CC2)c2ccccc12,20.2%
16,Cc1ccccc1OCCC(=O)OCC(=O)NC(C)c1ccccc1 (stereo unspecified),-2.01%
17,COCCNC(=S)N(CCc1c(C)[nH]c2ccc(C)cc12)Cc1cccnc1,20.1%
18,Cc1nnc(NCCO)c2ccccc12,-2.09%
19,COc1cccc(C(O)Cc2nc3ccccc3n2C)c1OC (stereo unspecified),6.17%
20,O=[N+]([O-])c1ccc2c(c1)Nc1nc3ccccc3nc1N2,36.9%
21,Cc1cccc(C(=O)Nc2nnc(Cc3c[nH]c4ccccc34)s2)c1,22.8%
22,O=C(c1ccc(Cl)cc1)n1cnc2ccccc21,-0.68%
23,Clc1ccc(Cl)c(Oc2ccc(Oc3nc(Cl)ccc3Cl)cc2)n1,-1.7%
24,CCn1c(=O)c([N+](=O)[O-])c(NCc2ccc3c(c2)OCO3)c2ccccc21,47.1% (active)

row,Structure (SMILES),activation
1,CC(=O)Oc1ccc(C(=O)Nc2nccs2)cc1,1.87%
2,Cc1ccc(NC(=O)c2cc([N+](=O)[O-])ccc2Cl)c(O)c1,49% (active)
3,CC(C)(C)c1ccc(C(=O)NCc2ccco2)cc1,9.26%
4,CCOc1cc(-c2cc(-c3ccc(NC(C)=O)cc3)nc(N)c2C#N)ccc1O,8.37%
5,COC(=O)CSc1ccc2nnc(CCNS(=O)(=O)c3ccc(C)cc3)n2n1,0.87%
6,CN=c1scc(-c2cc(OC)ccc2OC)n1/N=C/c1c(C)[nH]c2ccccc12,-2.76%
7,COc1ccc2c(C)cc(SCC(=O)NCC3CCCO3)nc2c1 (stereo unspecified),17.6%
8,Cc1nc(COc2cc3oc(=O)cc(C)c3cc2Cl)cs1,48.1% (active)
9,Fc1ccc(-c2ccc(NCCN3CCOCC3)nn2)cc1,2.58%
10,COc1cccc(-c2cc(C(=O)N3CCN(c4ccccc4OC)CC3)no2)c1,2.67%
11,COCCCNC(=O)c1ccc(CNS(=O)(=O)c2ccc(NC(C)=O)cc2)cc1,0.77%
12,Cc1nn(C)c(Cl)c1CN1CCC(Oc2ccc(C(=O)N3CCCC3)cc2)CC1,-2.1%
13,Cn1cccc1C(=O)OCC(=O)NCCc1ccccc1,7.54%
14,CC(C)n1cnc2c(Nc3cccc(Cl)c3)nc(N(CCO)CCCO)nc21,95.2% (active)
15,O=C(NCc1ccncc1)c1ccc(NS(=O)(=O)c2cccc([N+](=O)[O-])c2)cc1,-0.44%
16,CCN1CCN(C(=O)CN(C)S(=O)(=O)c2ccc3ccccc3c2)CC1,-1.56%
17,O=C(CCNC(=O)c1ccccc1)Nc1nc2ccccc2s1,24.7%
18,c1ccc(-n2nc3ccccc3n2)cc1,-5.11%
19,COc1cc(/C=N\NC(=O)c2nonc2N)c(OC)cc1Br,15.2%
20,O=C(N/N=C/c1ccco1)c1csc2c1CCCC2,8.16%
21,CC(=O)NC(=S)Nc1ccc(NC(=O)c2cccnc2)cc1,0.34%
22,COc1ccc2[nH]c(C(=O)N/N=C/c3cc(OC)c(OC)c(OC)c3)cc2c1,30.9%
23,C/C=C/C(=O)OCC(=O)Nc1ccc(F)cc1Cl,0.16%
24,Cc1cc(NC(=O)/C=C/C(=O)N(c2ccccc2C)C(C(=O)NC2CCCC2)c2ccc(F)cc2)no1 (stereo unspecified),6.2%
